# From the supplement of paper PMC6555819
# What was measured:
# Assay in all cases: PBM binding z-score (relative to random genomic background probes); higher = stronger binding; sequences stand for … in GC…GCGATTGACAGCGTAGAATGAAGG
# [1] = tested on: FXR:RXRa (NR concentration 270 nM, RXRa partner concentration 90 nM)
# Summary of the method: (§1)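 Random background probes are the reference for binding z-scores. These scores derive from regression-normalized fluorescence on custom Agilent 4×180K protein-binding microarrays incubated 1 h with ligand-free nuclear receptor dimers. Binding was detected with antibodies against each partner (one per run).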
# [2] = tested on: LXRa:RXRa (NR concentration 270 nM, RXRa partner concentration 90 nM)
# Summary of the method: as §1
# [3] = tested on: LXRa homodimer (NR concentration 270 nM)
# Summary of the method: as §1
# [4] = tested on: LXRb:RXRa (NR concentration 270 nM, RXRa partner concentration 90 nM)
# Summary of the method: as §1
# [5] = tested on: LXRb homodimer (NR concentration 270 nM)
# Summary of the method: as §1
# [6] = tested on: PPARa:RXRa (NR concentration 270 nM, RXRa partner concentration 90 nM)
# Summary of the method: as §1
# [7] = tested on: PPARg:RXRa (NR concentration 180 nM, RXRa partner concentration 90 nM)
# Summary of the method: as §1
# [8] = tested on: PPARg:RXRa 270nM:90nM, anti-RXR (NR concentration 270 nM, RXRa partner concentration 90 nM)
# Summary of the method: as §1
# [9] = tested on: PPARg:RXRa 30nM:10nM, anti-RXR (NR concentration 30 nM, RXRa partner concentration 10 nM)
# Summary of the method: as §1
# [10] = tested on: PPARg:RXRa 90nM:30nM, anti-RXR (NR concentration 90 nM, RXRa partner concentration 30 nM)
# Summary of the method: as §1
# [11] = tested on: PPARg:RXRa DBDmut IVT, anti-RXR (DBD mutation: RXRa K156A/R161A, NR concentration 270 nM, RXRa partner concentration 90 nM)
# Summary of the method: as §1
# [12] = tested on: PPARg:RXRa IVT, anti-PPARg (NR concentration 270 nM, RXRa partner concentration 90 nM)
# Summary of the method: as §1
# [13] = tested on: PPARg DBDmut:RXRa IVT, anti-PPARg (DBD mutation: PPARg1 K132A/R137A, NR concentration 270 nM, RXRa partner concentration 90 nM)
# Summary of the method: as §1
# [14] = tested on: PPARg DBDmut IVT, anti-PPARg (DBD mutation: PPARg1 K132A/R137A, NR concentration 270 nM)
# Summary of the method: as §1
# [15] = tested on: PPARg homodimer (NR concentration 180 nM)
# Summary of the method: as §1
# [16] = tested on: PXR:RXRa (NR concentration 270 nM, RXRa partner concentration 90 nM)
# Summary of the method: as §1
# [17] = tested on: PXR homodimer (NR concentration 270 nM)
# Summary of the method: as §1
# [18] = tested on: RARa:RXR (NR concentration 270 nM, RXRa partner concentration 90 nM)
# Summary of the method: as §1
# [19] = tested on: RARa homodimer (NR concentration 270 nM)
# Summary of the method: as §1
# [20] = tested on: RARb:RXRa (NR concentration 270 nM, RXRa partner concentration 90 nM)
# Summary of the method: as §1
Sequence,PBM binding z-score [1],PBM binding z-score [2],PBM binding z-score [3],PBM binding z-score [4],PBM binding z-score [5],PBM binding z-score [6],PBM binding z-score [7],PBM binding z-score [8],PBM binding z-score [9],PBM binding z-score [10],PBM binding z-score [11],PBM binding z-score [12],PBM binding z-score [13],PBM binding z-score [14],PBM binding z-score [15],PBM binding z-score [16],PBM binding z-score [17],PBM binding z-score [18],PBM binding z-score [19],PBM binding z-score [20]
CGTCAAAGTTTAAGGTAACGTAACAGAAAGCAGC,0.503,0.447,-0.218,0.466,-0.063,0.794,0.72,1.11,0.465,0.749,-0.15,0.591,0.678,-0.068,0.325,0.369,0.0704,0.975,0.46,2.12
ACAGACTGGTGAGTGAAGGTAACTCAGCTGGACG,-0.31,-0.557,-0.264,-0.755,-0.871,-0.552,0.259,-0.5,-0.557,-0.438,-0.695,-0.409,-0.15,-0.348,0.0199,-0.565,-0.163,-0.434,-0.0964,-0.281
AGAATGAGGTTATTAAGATTAGGGAATTGCGGTC,1.47,1.57,0.419,1.24,0.178,2.61,1.17,1.57,0.697,1.37,2.99,2.43,1.23,0.542,1.01,1.02,0.66,1.52,0.918,1.47
TCATATAGGTAAAAGGCGAAAGTCGGTGTGGTAA,0.336,0.537,0.094,0.746,-0.359,2.66,4.65,6.15,6.72,7.04,3.92,3.21,0.28,0.103,0.768,0.309,0.159,0.628,0.926,0.164
CAAACTAGGTCAAGAAGTCAAAGTCCGCTTCCCG,3.65,2.9,0.599,1.94,0.337,4.89,7.74,6.67,4.66,6.22,7.86,8.35,2.53,3.42,2.98,1.49,0.206,2.77,0.734,4.05
CAAATTAGGTCACCGGAAGGTCAAAGTCCGCATG,6.61,6.31,5.39,5.47,1.82,6.44,9.14,7.56,5.87,7.39,8.26,8.72,5.54,4.55,7.17,6.18,1.78,7.5,2.54,5.54
GGAACGAGGGCATTCGAGTTGATAGGATGGCGAT,1.38,1.66,-0.255,-0.172,-0.504,1.12,1.01,0.531,-0.182,-0.00549,2.57,2.23,-0.409,-0.611,0.00316,3.7,1.31,0.433,-0.456,1.75
ACAGACAGGTGAGTGAAGGTAACCCAGCTGGACG,0.353,-0.0379,-0.585,-0.271,-0.844,0.275,0.708,0.399,-0.129,0.213,0.473,0.884,0.557,-0.411,0.0822,-0.299,-0.316,0.365,-0.386,0.623
ATATGTAGGTTACATCCGGGTCATTCAAGCTATG,2.46,4.38,1.74,3.45,0.746,4.7,6.29,5.22,2.73,4.53,7.38,7.61,3.54,2.95,2.2,3.81,1.61,4.07,0.831,2.43
CAAACTAGGTCAGGAGGTCAAAGTCCGCTTCCCG,5.51,5.22,4.23,4.39,1.11,5.91,8.99,7.3,5.95,7.43,7.85,8.07,2.42,1.18,6,5.16,2.29,6.31,1.8,4.92
ACAGACAGGTGATGAAGGTAATTCAGGCTATCAT,-0.202,-0.317,-0.115,-0.471,-0.286,0.215,0.583,-0.256,0.0788,-0.356,0.125,0.521,0.823,0.3,0.3,-0.0311,-0.169,0.367,0.165,0.161
CCTACTGGGACATCAGGTCATTGATATCAACGTT,1.42,1.88,2.8,2.06,0.52,2.67,2.46,3.36,1.61,3.06,4.19,4.32,0.344,0.76,1.84,1.82,1.56,2.04,0.755,1.99
TCTGCTAGGTCAGTTGGTCAGATAACGAGCTGCC,1.05,0.831,-0.457,0.683,0.181,1.36,0.922,1.72,1.53,1.68,2.68,3.15,0.782,0.323,0.482,0.274,-0.646,0.69,-0.432,3.36
GCTGCTAGGTCAGGTTAGTCAGCTAACGGGTACG,1.16,0.852,-0.246,0.282,-0.367,1.51,0.774,1.17,-0.493,0.602,2.9,2.42,-0.896,-1.02,0.349,0.128,-0.498,0.677,-0.907,3.29
CTACCAAGGTGAACAGGGTCGTTGATTACTATTC,1.07,0.788,-0.0558,1.58,-0.226,2.32,1.23,1.38,0.0525,0.997,1.92,2.88,0.525,0.178,0.785,1.89,0.796,2.11,0.321,1.75
CCTGCTGGGTCATGGTCAGCTAATCTACAGTATG,2.47,1.59,-0.658,1.42,-0.697,3.32,1.97,2.53,0.317,1.69,2.64,2.73,-0.296,0.15,0.949,1.24,-0.638,2.02,-0.488,3.35
GATACAGGGTCAGCTATAGGCCAGAGTATGGAAA,4.11,2.57,-0.223,2.13,-0.306,4.24,3.43,3.17,0.857,2.08,1.05,2.31,0.261,0.123,1.68,2.14,-0.0446,3.35,0.261,4.02
CGTGAAAGTTCAAGGTAACGTAACAGAAAGCAGC,5.94,5.62,2.82,3.12,0.85,4.54,3.2,4.01,1.51,3.03,0.31,1.59,1.08,0.978,2.81,4.03,2.44,3.46,0.962,4.93
CCGACTGGGGCAGAAAGGTAACCATACCATCCGG,-0.151,-0.447,-0.528,-0.363,-1.18,0.647,1.05,1.25,-0.0627,0.913,1.07,1.73,-0.318,-1.27,0.0459,-0.419,-0.488,-0.0683,-0.0732,0.706
TCTTGTAGATCAACAGTAGGTTAAGAAAGATCGA,0.361,0.659,0.0852,0.659,-0.18,1.13,0.249,1.49,2.78,2.39,2.46,1.72,0.934,0.698,0.243,0.284,-0.303,0.504,0.265,0.132
ACTATTATTTGAGACGAGGGCAACCGATAGGTTG,0.64,0.912,1.29,0.748,1.1,0.639,0.833,0.648,0.477,0.429,0.883,0.779,1.61,1.74,1.86,0.944,1.91,1.04,3.89,1.35
ACTTACAGGTCAACGAGGTTATAGCACGCGTATA,6.79,5.97,3.32,4.66,1.8,5.76,5.5,5.63,2.14,4.37,4.4,4.7,1.92,1.44,2.53,5.25,5.38,4.94,1.81,4.52
AGAATGAGGTTATACGTAGATGAGGGAAGAAAGT,2.17,1.97,0.0433,1.72,0.276,3.19,2.17,2.49,1.05,1.88,3.97,2.32,1.45,0.893,1.18,1.18,0.759,1.96,0.66,1.57
TCGCCTAGGTCATGCGGGCCAGTATAGTGTCGGC,4.09,2.65,0.228,1.72,-0.926,3.47,1.56,2.12,1.32,1.71,2.3,2.74,-0.0945,-0.593,0.827,1.45,-0.348,2.59,-0.685,3.87
CGAACGAGGGCATGAGTTGATGGCAAATGCCGAT,0.483,0.315,-0.503,-0.235,-0.92,1.4,1.24,1.34,-0.207,0.832,3.03,2.23,-0.341,-0.685,-0.031,0.243,-0.209,0.201,-1.03,1.99
ATAGGTAGGTTACATCCGGGTCATTCAGGCTATG,2.31,4.03,1.3,2.53,0.566,3.17,2.36,2.74,0.814,1.92,3.73,3.91,0.843,0.221,1.99,3.53,3.04,3.51,1.15,2.39
CAGCCTAGGACAGGGCCAGTATAGGAGGAACGTT,-0.452,-0.926,-0.352,-0.799,-0.979,-0.804,0.36,-0.522,-0.216,-0.473,-0.459,-0.805,-1.23,-1.3,0.0188,-0.859,-0.323,-0.684,-0.467,-0.0437
CGTCAAATTTCAACTAAGGTAACGTAAAGCACGC,1.08,0.429,0.483,0.87,0.711,0.628,0.633,0.149,0.303,0.502,0.435,0.656,1.41,1.4,0.372,0.319,0.588,0.981,1.04,0.603
ACAGACAGGTGATGAAGGTAACTCACGCTATCAT,-0.0545,0.135,-0.0211,0.0443,-0.474,0.247,0.81,0.393,0.232,-0.0255,0.262,0.375,0.0319,-0.0294,0.0571,0.00932,0.106,0.165,0.142,0.289
